# From PubChem BioAssay
# D3 ag: qHTS of D3 Dopamine Receptor Agonist: qHTS | D(3) dopamine receptor (Homo sapiens), P35462 | D3R DiscoveRx beta-arrestin cells, luminescence, 90 min | max activation, % | 410,000 tested, 0.58% active | AID 652048, 2013; in the data active means max activation above about 30%; further: 0% is about no effect
# Target sequence (P35462 whole entry, looked up): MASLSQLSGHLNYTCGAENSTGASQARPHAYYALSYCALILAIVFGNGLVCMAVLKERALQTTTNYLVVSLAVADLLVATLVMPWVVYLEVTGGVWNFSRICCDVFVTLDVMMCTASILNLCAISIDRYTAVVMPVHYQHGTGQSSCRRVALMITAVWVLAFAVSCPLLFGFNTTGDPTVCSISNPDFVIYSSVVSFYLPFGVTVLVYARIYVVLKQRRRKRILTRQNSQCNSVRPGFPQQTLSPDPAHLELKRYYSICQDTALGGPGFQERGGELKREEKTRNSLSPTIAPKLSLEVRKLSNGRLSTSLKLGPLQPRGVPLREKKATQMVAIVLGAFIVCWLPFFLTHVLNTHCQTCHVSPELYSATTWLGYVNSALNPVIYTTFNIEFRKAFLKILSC
#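 Agonist mode: compounds and dopamine controls were applied to plated cells for 90 min at 37 degrees C after an overnight attachment at 1500 cells/well. Luminescent read-out followed 30 - 60 minutes at room temperature with DiscoveRx detection reagent.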
# ATXN viability: Viability Counterscreen for Primary qHTS for Inhibitors of ATXN expression; S2 cells (HEK-293 line with an ATXN2-luciferase reporter) viability, CellTiter-Fluor protease fluorescence, 24 h; Potency, µM (titrated, usually from 56.7 µM), hits mostly cytotoxic; 400,000 tested, 0.49% active; AID 651635, 2014; further: potency means the concentration at half of the fitted maximal effect; nearly all actives have a fitted effect of over 40% in size
# TGFb inhibitor: qHTS for Inhibitors of TGF-b. HepG2 CAGA-GFP TGF-b/SMAD3 reporter, GFP fluorescence, 18 h; TGF-beta stimulated, 500 pg/mL final. Potency, µM (titrated, usually from 46.1 µM), without a hit: at the top dose activity, negative = inhibition, hits mostly inhibitors. 410,000 tested, 1.2% active; further: potency means the concentration at half of the fitted maximal effect; on the % scale 0 is the no-effect control and ±100 the full control effect; nearly all actives have a fitted effect of over 65% in size
#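 TGF-beta reporter screen: HEPG2 CAGA-GFP, 1% FBS, 500 pg/mL TGF-beta final, 18 h; per-cell GFP summed per well; curves fitted and categorized by class.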
# HepG2 viability: qHTS for Inhibitors of TGF-b: Cytotox Counterscreen | HepG2 CAGA-GFP viability, ATP luminescence, 18 h | Potency, µM (titrated, usually from 46.1 µM), for inactives: at the top dose activity change, negative = cytotoxicity, most hits filed as cytotoxic | 410,000 tested, 0.76% active; further: potency means the concentration at half of the fitted maximal effect
#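 HepG2 CAGA-GFP cells (1000/well, DMEM with 1% FBS) received compound, then TGF-beta at 500 pg/mL final, and were incubated 18 hours at 37 degrees C. Viability was read by CellTiter-Glo luminescence. Media-only wells were set as complete cell-killing and DMSO as no toxicity.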
# DRD3 antagonist: qHTS of D3 Dopamine Receptor Antagonist: qHTS. D(3) dopamine receptor (Homo sapiens), P35462. D3R cells, DiscoveRx beta-arrestin luminescence, antagonist mode; active compounds read low. max response, negative = inhibition, %. 360,000 tested, 2.5% active. AID 652054, 2013; in the data active means max response below about -50%; inconclusive means no clear call, values can overlap the other calls; further: on the % scale 0 is the no-effect control and ±100 the full control effect
#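 Cells plated overnight at 1500 cells/well, then exposed to library compounds with dopamine controls for 90 minutes at 37 degrees C. DiscoveRx reagent added for 30–60 minutes at room temperature; luminescence read, quantitative HTS format.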
# ATXN2 expr inh: Primary qHTS for Inhibitors of ATXN expression. HEK-293 ATXN2-luciferase reporter, luminescence, 24 h. Potency, µM (doses to about 57 µM), for inactives: at the highest dose activity change, negative = inhibition, actives largely listed as inhibitors. 360,000 tested, 0.72% active; further: potency means the concentration at half of the fitted maximal effect; on the % scale 0 is the no-effect control and ±100 the full control effect; nearly all actives have a fitted effect of over 55% in size
#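 qHTS (up to 57 uM final) was run with 24 h compound exposure of reporter cells at 37 °C. Each well was multiplexed: SteadyGlo luminescence measured ATXN2-luciferase expression after a fluorogenic Gly-Phe-AFC viability readout (25 uM final).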
# * hit, by the source's call; i = inactive; u = inconclusive; x = no result shown; ! = not confirmed by another sample. A selection: hits, their analogues and other compounds. The true share with any hit is near 4.7%. Unless noted, the call rests on the fitted dose curve; in most records, active means well fitted curve in the direction sought with a large enough effect; inconclusive means small, poorly fitted or top-dose-only effect, or another doubt; inactive means no such curve, though single readings can be large; an effect the other way counts as inactive or inconclusive.
SMILES,D3 ag,ATXN viability,TGFb inhibitor,HepG2 viability,DRD3 antagonist,ATXN2 expr inh
C/C(=N\Nc1cc(N2CCCCC2)nc(C)n1)c1ccc(Br)cc1,67.3*,i,10µM*,15.8µM*,23.5,u
OC1c2cc(Br)ccc2N=C2CCCCCN21 (stereo unspecified),-3.2,i,-17.7%,-24.3%,-21.3,6.0%
Cc1cccc(NC(=S)NCCSc2ccc(Cl)cc2)c1,-3.5,i,u,2.51µM*,-11.2,-19.3%
COc1ccc(-c2noc(CCCCC(=O)N3CCN(c4cc(C)ccc4C)CC3)n2)cc1,52.9*,i,u,-2.1%,100.5,0.0%
CC(C)(C)OC(=O)NCCCCCc1cn([C@@H](CO)C(=O)NCCCCCCCCCCC(=O)N2CCN(C(=O)OC(C)(C)C)CC2)nn1,57.8*,11.2µM*,u,-46.5%,129.4,15.8µM*
Cc1ccccc1NS(=O)(=O)c1ccc(C2CNC(=O)C2)cc1 (stereo unspecified),-4.4,i,-4.1%,2.6%,-103.9*,-0.6%
COc1ccc([C@H]2CC(=O)C=C(c3cccc(C(C)C)c3)C2)cc1,-55.9,i,u,-26.0%,-60.8*,9.6%
O=C(Nc1cc(C(=O)N2CCCC2)ccc1N1CCCC1)c1ccccc1F,61.3*,i,1.2%,3.7%,55.9,-12.6%
C#CCN(C1CCCC1)S(=O)(=O)C=C,x,x,-19.5%,-65.3%,x,x
COc1ccc(C(=O)C(=NNc2ccccc2)c2ccc(OC)cc2)cc1,-0.7,u,22.5%,-7.3%,-2.6,-20.2%
Cc1nc(-c2cccs2)sc1C(=O)NN,2.7,i,-3.8%,10.3%,-6.8,-15.3%
Cc1ccc(-c2nn3c(C)nnc3c3ccccc23)cc1S(=O)(=O)NCC(C)O (stereo unspecified),6.4,u,9.8%,-24.7%,x,14.4%
O=C1C(=O)c2cccnc2-c2ncccc21,-13.1,0.398µM*,1.41µM*,2µM*,-87.1*,0.501µM*
O=c1ccn(Cc2ccccc2)c(=O)n1Cc1ccccc1,-0.9,i,-7.4%,-15.2%,-50.1*,-20.3%
CCCCCc1c(CC)ncn1CCc1ccccc1OC,-13.0,15.8µM*,x,x,-19.2,u
O=C(OCCF)N1CCN(/[N+]([O-])=N/Oc2ccc([N+](=O)[O-])cc2[N+](=O)[O-])CC1,x,x,8.91µM*,20µM*,x,x
Brc1ccc(-c2nc3ccccn3c2Nc2ccc3c(c2)OCCO3)o1,-11.4,u,u,-13.6%,x,u
O=C1c2cccc(NCCCNCCO)c2C(=O)c2cccc(NCCCNCCO)c21,-27.6,x,15.8µM*,-64.7%,u,13.4µM*
Cn1cnc([N+](=O)[O-])c1Oc1cccc2ccccc12,-4.1,u,u,-75.0%,-6.3,u
O=C(N/N=C/c1ccccc1O)C1CC(=O)N(c2ccc(Cl)cc2)C1 (stereo unspecified),-9.0,i,-27.6%,-12.7%,-6.6,6.31µM*
COc1ccccc1-c1cnc2c(Nc3cccc(OC(F)(F)C(F)F)c3)nccn12,5.1,u,u,-36.4%,91.3,-22.4%
O=C(CN1CCC(C(=O)c2ccc(F)cc2)CC1)Nc1ccc(F)cc1,0.6,i,0.3%,-22.5%,-70.8*,-14.8%
O=C(CN(C1CCCCC1)S(=O)(=O)c1ccccc1)NCC1CCCO1 (stereo unspecified),3.3,i,6.1%,-1.3%,0.9,-7.9%
NS(=O)(=O)c1ccc(N=Nc2ccc(O)c3ncccc23)cc1,3.5,10µM*,8.91µM*,6.31µM*,u,x
O=C(OCc1ccccc1)c1cccc(-c2nnc(-c3ccccc3)o2)c1,37.9*,i,-3.4%,-16.1%,25.2,-16.7%
SMILES,D3 ag,ATXN viability,TGFb inhibitor,HepG2 viability,DRD3 antagonist,ATXN2 expr inh
O=C(NC1CC2CCCC(C1)N2Cc1ccccc1)c1cccc(F)c1 (stereo unspecified),-18.5,u,0.5%,-6.2%,-105.5*,x
Cc1ncc2c(c1CNC(=O)c1ccccc1F)CCN(C(=O)c1csc(-c3cccs3)n1)C2,x,i,x,x,x,x
COc1ccc(CN(C(=O)Nc2ccccc2)c2ccccn2)cc1OC,4.7,i,-3.6%,-13.7%,x,5.3%
CC1C(=O)C(C)C(c2ccc(Cl)cc2)NC1c1ccc(Cl)cc1 (stereo unspecified),-5.7,i,-28.9%,5.7%,-60.6*,43.5%
CCOc1ccc(NC(=O)c2cnn(-c3ccc(C)c(Cl)c3)c2C2CCNCC2)cc1,-1.4,i,-26.4%,-27.2%,x,-13.0%
CC(C)(C)c1ccc(C2NC(=O)c3n[nH]c(-c4cccs4)c32)cc1 (stereo unspecified),2.0,x,u,11.2µM*,x,x
CCn1cnc2cc(NCc3ccc(N(C)C)cc3)ccc21,-4.2,u,10µM*,7.08µM*!,1.5,u
Cc1ccc(CN2CCN(/N=C/c3cccs3)CC2)cc1,-7.6,i,-18.3%,-1.7%,-58.7*,6.5%
COc1cc(/C=C/c2ccnc3ccccc23)cc(OC)c1OC,x,x,-4.3%,-29.9%,x,x
CCCC(=O)OCCNc1cc(Sc2nc3ccccc3[nH]2)c2nonc2c1[N+](=O)[O-],-16.0,u,u,6.31µM*,-82.8*,u
CN(CCO)C(=O)c1cn(C2CCN(Cc3cccc(C(F)(F)F)c3)CC2)nn1,x,i,x,x,x,x
COC(=O)CN(c1ccc(F)cc1)S(=O)(=O)c1ccccc1,-3.5,i,-2.9%,-3.6%,1.6,-3.5%
COc1cccc(/C=N/Nc2nc(C)cc(=O)[nH]2)c1OC,-2.1,i,0.7%,-23.8%,0.0,8.5%
CCCCCCCn1c(=O)c(C(=O)OC)c(N)c2ccccc21,26.2,u,12.6µM*,-12.5%,13.7,u
CCCCCC(=O)N(O)C1CC(=O)N(c2ccccc2)C1=O (stereo unspecified),-3.6,i,-8.8%,-64.8%,-85.9*,-10.6%
CCOC(=O)c1c(O)c2c(n(Cc3ccco3)c1=O)CCCC2,43.6*,i,21.9%,8.2%,57.6,7.5%
OC(CN1CCCC1)c1ccccc1 (stereo unspecified),x,x,-4.9%,-0.8%,x,x
O=C(NNc1ccc([N+](=O)[O-])cc1)c1ccccc1Cl,-8.0,i,-7.4%,-3.7%,u,x
CN(C)c1ccc(C(I)C(I)c2ccnc3ccccc23)cc1 (stereo unspecified),x,x,0.7%,-56.3%,x,x
